# Laboratory results: ChEMBL document CHEMBL1157539, “Thousands of chemical starting points for antimalarial lead identification” (Nature, 2010)
# Tests used:
# Assay type in all cases: functional
# Plasmodium falciparum [1] = assay: GSK_TCMDC: Inhibition of Plasmodium falciparum 3D7 in whole red blood cells, using parasite LDH activity as an index of growth. Test compounds present at 2uM
# Plasmodium falciparum [2] = assay: GSK_TCMDC: Inhibition of Plasmodium falciparum Dd2 in whole red blood cells, using parasite LDH activity as an index of growth. Test compounds present at 2uM
# HepG2 = assay: GSK_TCMDC: Percent inhibition of human HepG2 cell line. Test compounds present at 10uM.
smiles,measurement,setting,value
O=C(Nc1cccc([N+](=O)[O-])c1)Nc1cccc(C(F)(F)F)c1,Inhibition,Plasmodium falciparum [1],92%
same,Inhibition,Plasmodium falciparum [2],81%
same,Inhibition,HepG2,0%
O=C(/C=C/c1ccccc1Cl)NC1CCC(CN2CCC(c3c[nH]c4ccncc34)CC2)CC1 (stereo not drawn),Inhibition,Plasmodium falciparum [1],100%
same,Inhibition,Plasmodium falciparum [2],100%
same,Inhibition,HepG2,19%
O=C(C=Cc1ccc(Cl)c(Cl)c1)NCCCCCN1CCC(CCCNC(=O)C2CC2c2ccccc2)CC1 (stereo not drawn),Inhibition,Plasmodium falciparum [1],95%
same,Inhibition,Plasmodium falciparum [2],12%
same,Inhibition,HepG2,45%
CS(=O)(=O)c1ccc(-c2cncc(Nc3cccc([N+](=O)[O-])c3)c2)cc1,Inhibition,Plasmodium falciparum [1],97%
same,Inhibition,Plasmodium falciparum [2],70%
same,Inhibition,HepG2,6%
CC(C)NCc1cc(Nc2ccnc3cc(Cl)ccc23)ccc1O.Cl,Inhibition,Plasmodium falciparum [1],100%
same,Inhibition,Plasmodium falciparum [2],100%
same,Inhibition,HepG2,27%
CS(=O)(=O)CCN(CCS(C)(=O)=O)Cc1ccc(-c2ccc3ncnc(Nc4ccc(OCc5cccc(F)c5)c(Cl)c4)c3c2)o1.Cc1ccc(S(=O)(=O)O)cc1,Inhibition,Plasmodium falciparum [1],90%
same,Inhibition,Plasmodium falciparum [2],27%
same,Inhibition,HepG2,0%
Cc1cc(C(=O)CN2C(=O)NC3(CCCc4ccccc43)C2=O)c(C)n1Cc1ccco1 (stereo not drawn),Inhibition,Plasmodium falciparum [1],90%
same,Inhibition,Plasmodium falciparum [2],0%
same,Inhibition,HepG2,11%
CCC[C@@H]([C@@H](Cc1ccc(C)s1)C(=O)N[C@@H](CNC(C)=O)C(=O)Nc1nccs1)N(O)C=O,Inhibition,Plasmodium falciparum [1],97%
same,Inhibition,Plasmodium falciparum [2],96%
same,Inhibition,HepG2,0%
CN(C)CCCN(C)C(=O)c1cc2cc(-c3ccccc3)ccc2n1S(=O)(=O)c1ccccc1.Cl,Inhibition,Plasmodium falciparum [1],98%
same,Inhibition,Plasmodium falciparum [2],66%
same,Inhibition,HepG2,29%
CN1CCN(CC(=O)Nc2ccc(-c3ccc(-c4nc5cc(C(F)(F)F)ccc5[nH]4)s3)cc2)CC1,Inhibition,Plasmodium falciparum [1],100%
same,Inhibition,Plasmodium falciparum [2],73%
same,Inhibition,HepG2,84%
CCCCN1C(=N)NC(c2ccccc2)(c2ccccc2)C1=O,Inhibition,Plasmodium falciparum [1],87%
same,Inhibition,Plasmodium falciparum [2],34%
same,Inhibition,HepG2,19%
COc1ccc2c(c1)CC(CNC[C@H](O)c1cccc(Cl)c1)CC2 (stereo partly drawn),Inhibition,Plasmodium falciparum [1],94%
same,Inhibition,Plasmodium falciparum [2],73%
same,Inhibition,HepG2,1%
CC(CN(C)C)Oc1ccc2nc(-c3cccc(OCc4ccccc4)c3)[nH]c2c1C#N (stereo not drawn),Inhibition,Plasmodium falciparum [1],100%
same,Inhibition,Plasmodium falciparum [2],94%
same,Inhibition,HepG2,57%
COc1ccc(-c2cnc3ccc(NCc4ccc(F)cc4)nn23)cc1OC,Inhibition,Plasmodium falciparum [1],97%
same,Inhibition,Plasmodium falciparum [2],99%
same,Inhibition,HepG2,35%
Cc1[nH]c(C)c(-c2ccc(Nc3ccc(C(F)(F)F)cn3)cc2)c(=O)c1Br,Inhibition,Plasmodium falciparum [1],99%
same,Inhibition,Plasmodium falciparum [2],98%
same,Inhibition,HepG2,30%
O=C(Nc1cccc(-c2ccc(-c3nc4cc(C(F)(F)F)ccc4[nH]3)cc2)c1)c1csnn1,Inhibition,Plasmodium falciparum [1],98%
same,Inhibition,Plasmodium falciparum [2],93%
same,Inhibition,HepG2,23%
CC(C)Cc1nc(N2CCOCC2)c2nnn(Cc3ccccc3)c2n1,Inhibition,Plasmodium falciparum [1],98%
same,Inhibition,Plasmodium falciparum [2],76%
same,Inhibition,HepG2,7%
Cc1cc(NCCCCCCN)nc(Nc2ccc(Cl)cc2)n1,Inhibition,Plasmodium falciparum [1],100%
same,Inhibition,Plasmodium falciparum [2],26%
same,Inhibition,HepG2,25%
CCn1cc2c3c(cc(C(=O)N[C@@H](Cc4ccccc4)[C@H](O)CNC4CCOCC4)cc31)N(C)S(=O)(=O)CC2,Inhibition,Plasmodium falciparum [1],98%
same,Inhibition,Plasmodium falciparum [2],98%
same,Inhibition,HepG2,0%
CCCS(=O)(=O)N1CCC(CO)(Cc2ccccc2C(F)(F)F)CC1,Inhibition,Plasmodium falciparum [1],97%
same,Inhibition,Plasmodium falciparum [2],57%
same,Inhibition,HepG2,0%
COc1ccccc1N1CCN(Cc2c(NC(C)=O)sc(C)c2C)CC1,Inhibition,Plasmodium falciparum [1],95%
same,Inhibition,Plasmodium falciparum [2],80%
same,Inhibition,HepG2,9%
CC(=O)c1cccc(NC(=O)NC2CCN(c3ccnc(Nc4ccc(F)cc4)n3)C2)c1 (stereo not drawn),Inhibition,Plasmodium falciparum [1],99%
same,Inhibition,Plasmodium falciparum [2],94%
same,Inhibition,HepG2,10%
COc1ccc2c(NCCc3ccccc3)cc(-c3ccccc3)nc2c1.Cl,Inhibition,Plasmodium falciparum [1],98%
same,Inhibition,Plasmodium falciparum [2],1%
same,Inhibition,HepG2,13%
COc1ccc(Cn2c(Nc3cccc(C(F)(F)F)c3)nc3cc(C(=O)NCCN4CCCC4)cnc32)cc1Cl,Inhibition,Plasmodium falciparum [1],97%
same,Inhibition,Plasmodium falciparum [2],31%
same,Inhibition,HepG2,10%
O=C(NCCCCN1CCN(c2ccc3c(c2)CCC3)CC1)c1ccc(NC(=O)c2ccc(Cl)cc2)cc1,Inhibition,Plasmodium falciparum [1],98%
same,Inhibition,Plasmodium falciparum [2],35%
same,Inhibition,HepG2,38%
O=C(CSc1nnc(O)n1Cc1ccccc1)Nc1ccccc1-c1ccccc1,Inhibition,Plasmodium falciparum [1],89%
same,Inhibition,Plasmodium falciparum [2],36%
same,Inhibition,HepG2,0%
O=C(NC1CCN(Cc2cccc(C(F)(F)F)c2)CC1)c1ccc(-c2cccc(Cl)c2)s1.O=C(O)C(F)(F)F,Inhibition,Plasmodium falciparum [1],89%
same,Inhibition,Plasmodium falciparum [2],33%
same,Inhibition,HepG2,26%
O=C(Nc1ccc(C(=O)N(Cc2ccc3c(c2)OCO3)C2CCCC2)cc1)c1cccs1,Inhibition,Plasmodium falciparum [1],97%
same,Inhibition,Plasmodium falciparum [2],95%
same,Inhibition,HepG2,14%
CN(C)C1CCN(CC#Cc2cc3ncnc(Nc4ccc(OCc5cccc(F)c5)c(Cl)c4)c3s2)CC1,Inhibition,Plasmodium falciparum [1],85%
same,Inhibition,Plasmodium falciparum [2],5%
same,Inhibition,HepG2,34%
OCCn1c(CNCCCNc2nc3ccccc3[nH]2)cc2c(Cl)cc(Cl)cc21,Inhibition,Plasmodium falciparum [1],95%
same,Inhibition,Plasmodium falciparum [2],0%
same,Inhibition,HepG2,29%
CCN1CCCC(Nc2ccnc3cc4ccccc4cc23)C1 (stereo not drawn),Inhibition,Plasmodium falciparum [1],100%
same,Inhibition,Plasmodium falciparum [2],100%
same,Inhibition,HepG2,38%
